We go through 11 compounds from PubChem BioAssay (Tox21).

Assay [1] in a line: qHTS assay to test for compound auto fluorescence at 535 nm (green) in HEK293 cells (AID 720680). A general note: qHTS replaces the single test concentration by a dilution series.
Assay [2] in a line: qHTS assay to test for compound auto fluorescence at 460 nm (blue) in HEK293 cell free culture (AID 720681). In outline: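 Blue fluorescence (Ex 405/Em 460 nm, triamterene-equivalent) was read immediately after pin transfer of compound or DMSO into medium (DMEM, 10% FBS) without cells.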
The nature of assay [3]: qHTS assay to test for compound auto fluorescence at 535 nm (green) in HEK293 cell free culture (AID 720682). In outline:
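DMEM + 10% FBS, cell-free; cpd or DMSO pinned in; Ex485/Em535 read; output as fluorescein-equivalent signal.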

Assay [4] is described as follows: qHTS assay to test for compound auto fluorescence at 590 nm (red) in HEK293 cell free culture (AID 720683). In a few lines: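 Red-channel autofluorescence of compounds in culture medium (DMEM, 10% FBS), no cells, measured at 540/590 nm. Rose Bengal sodium is the reference fluorophore for equivalence.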
Assay [5] can be described thus: qHTS assay to test for compound auto fluorescence at 590 nm (red) in HepG2 cell free culture (AID 720684). In a few lines: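 Plate contents were MEM with 10% FBS plus test compound or DMSO, no cells. Fluorescence was recorded with 540 nm excitation and 590 nm emission.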
Assay [6] in a line: qHTS assay to test for compound auto fluorescence at 460 nm (blue) in HepG2 cell free culture (AID 720685). In outline:
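Compound (23 nL) or DMSO pinned into cell-free MEM with 10% FBS; blue fluorescence read at 405/460 nm excitation/emission, expressed as auto-fluorescence equivalency to triamterene.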

A short description of assay [7]: qHTS assay to test for compound auto fluorescence at 460 nm (blue) in HepG2 cells (AID 720687). In outline: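 Blue-channel autofluorescence (Ex/Em 405/460 nm, triamterene-equivalent) was measured after 1 hr compound exposure at 37 C, 5% CO2. Cells were HepG2, plated overnight at 37 C in MEM plus 10% FBS.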
For assay [8], the target named is Glucocorticoid receptor (Homo sapiens) (UniProt P04150). As to the kind of experiment: qHTS assay to identify small molecule agonists of the glucocorticoid receptor (GR) signaling pathway (AID 720691; active = well fitted activation curve with a large enough effect in the signal ratio in the repeat runs, not every such curve was filed as active; the % refers to the signal ratio). In a few lines:
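GR-bla HeLa cells (beta-lactamase reporter under glucocorticoid response element) were plated 4 h at 37 C/5% CO2, given compounds in DMSO, and incubated 18 h at 37 C. LiveBLAzer B/G FRET substrate was added for 2 h at room temperature, then fluorescence intensity read.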

Assay [9] shares this target. As to the kind of experiment: qHTS assay to identify small molecule antagonists of the glucocorticoid receptor (GR) signaling pathway (AID 720692; active = well fitted inhibition curve with a large enough effect in the signal ratio in the repeat runs, not every such curve was filed as active; the % refers to the signal ratio). In outline: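 GR-bla HeLa cells (beta-lactamase reporter under glucocorticoid response element) were pre-plated 4 h at 37 C, treated with compounds plus 5 nM dexamethasone (final) for 18 h, then read by LiveBLAzer B/G FRET fluorescence after 2 h.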

Assay [10] can be described thus: qHTS assay to identify small molecule antagonists of the glucocorticoid receptor (GR) signaling pathway - cell viability counter screen (AID 720693). Note: nearly all actives have a fitted effect of over 55% in size.
Assay [11] can be described thus: qHTS assay for identifying genotoxic compounds that show differential cytotoxicity against isogenic chicken DT40 cell lines with known DNA damage response pathways - wild type cell line (AID 743012). Note: nearly all actives have a fitted effect of over 60% in size. In a few lines:
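Parental DNA repair-proficient DT40 cells, 300 per well, were pre-incubated ~0.5 h at 37 C/5% CO2, pin-dosed with compounds in DMSO, then incubated 40 h. Viability was read as CellTiter-Glo luminescence after 30 min at room temperature.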

A short description of assay [12]: qHTS assay for identifying genotoxic compounds that show differential cytotoxicity against isogenic chicken DT40 cell lines with known DNA damage response pathways - Rev3 mutant cell line (AID 743014). Note: nearly all actives have a fitted effect of over 55% in size. Note: potency is the fitted concentration of half-maximal effect.
Assay [13] is described as follows: qHTS assay for identifying genotoxic compounds that show differential cytotoxicity against isogenic chicken DT40 cell lines with known DNA damage response pathways - Rad54/Ku70 mutant cell line (AID 743015). Note: nearly all actives have a fitted effect of over 60% in size.
The nature of assay [14]: qHTS assay to identify small molecule antagonists of the androgen receptor (AR) signaling pathway - cell viability counter screen (AID 743033; note: nearly all actives have a fitted effect of over 45% in size).
A short description of assay [15]: qHTS assay to identify small molecule antagonists of the androgen receptor (AR) signaling pathway using the MDA cell line - cell viability counter screen (AID 743041; note: nearly all actives have a fitted effect of over 45% in size). In outline: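 R1881-driven MDA-kb2 AR-luc cells, 3,000/well, were dosed with library compounds for 16 h; cell health came from CellTiter-Fluor fluorescence in the reporter wells.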
Assay [16] is described as follows: qHTS assay to test for compound auto fluorescence at 535 nm (green) in HepG2 cell free culture (AID 720686).
The target of assay [17] is Androgen receptor (Homo sapiens) (UniProt P10275). As to the kind of experiment: qHTS assay to identify small molecule antagonists of the androgen receptor (AR) signaling pathway (AID 743035; active = well fitted inhibition curve with a large enough effect in the signal ratio in the repeat runs, not every such curve was filed as active; the % refers to the signal ratio). In a few lines: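 HEK293 cells stably carrying a UAS-driven beta-lactamase reporter (AR-UAS-bla GripTite) were plated for 4 h at 37C, then given compound and the agonist R1881 and incubated 16 h. Reporter activity was read by LiveBLAzer B/G FRET fluorescence after 2 h at room temperature.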
Sequence of Androgen receptor (Homo sapiens) (P10275 whole entry, looked up): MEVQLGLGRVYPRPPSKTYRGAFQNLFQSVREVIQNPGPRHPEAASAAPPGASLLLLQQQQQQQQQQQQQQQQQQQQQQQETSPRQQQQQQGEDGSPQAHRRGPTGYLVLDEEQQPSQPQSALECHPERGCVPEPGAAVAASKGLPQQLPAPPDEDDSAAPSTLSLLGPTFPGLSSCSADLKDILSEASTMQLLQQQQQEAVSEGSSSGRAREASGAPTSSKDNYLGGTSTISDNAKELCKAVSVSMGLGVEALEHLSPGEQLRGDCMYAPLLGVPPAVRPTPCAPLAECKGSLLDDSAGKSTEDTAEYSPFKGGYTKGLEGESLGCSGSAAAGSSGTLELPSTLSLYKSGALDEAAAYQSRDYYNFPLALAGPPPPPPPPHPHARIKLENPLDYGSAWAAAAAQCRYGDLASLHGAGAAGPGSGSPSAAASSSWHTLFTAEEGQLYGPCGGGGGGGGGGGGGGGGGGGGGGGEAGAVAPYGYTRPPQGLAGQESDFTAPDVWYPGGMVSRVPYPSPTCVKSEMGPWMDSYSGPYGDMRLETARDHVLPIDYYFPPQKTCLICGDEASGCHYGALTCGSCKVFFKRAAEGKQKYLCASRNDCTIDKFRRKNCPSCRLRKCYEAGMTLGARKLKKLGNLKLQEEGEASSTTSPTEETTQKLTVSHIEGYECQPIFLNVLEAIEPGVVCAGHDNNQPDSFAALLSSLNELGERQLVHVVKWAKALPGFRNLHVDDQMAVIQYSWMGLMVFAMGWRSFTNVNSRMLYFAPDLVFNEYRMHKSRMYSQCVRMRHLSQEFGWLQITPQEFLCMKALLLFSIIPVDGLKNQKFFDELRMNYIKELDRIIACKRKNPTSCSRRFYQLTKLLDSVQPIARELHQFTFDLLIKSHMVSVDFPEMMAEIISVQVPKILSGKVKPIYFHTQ

Assay [18] shares this target. Description: qHTS assay to identify small molecule agonists of the androgen receptor (AR) signaling pathway (AID 743036; active = well fitted activation curve with a large enough effect in the signal ratio in the repeat runs, with a control signal flat, not every such curve was filed as active; the % refers to the signal ratio). In a few lines:
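Screening used 2,000 AR-bla HEK293 cells per well, treated 16 h at 37C with test compounds in DMSO alongside positive and DMSO-only controls; beta-lactamase activity was then read by LiveBLAzer B/G FRET fluorescence after 2 h at room temperature.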

Assay [19] has the same target. Description: qHTS assay to identify small molecule agonists of the androgen receptor (AR) signaling pathway using the MDA cell line (AID 743040; note: nearly all actives have a fitted effect of over 20% in size). As to conditions: MDA-kb2 AR-luc cells, MMTV luciferase, 16 h, stronger effect = higher value. In outline: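 After a 5 h incubation at 37C and 0% CO2, MDA-kb2 reporter cells were dosed with compounds in DMSO and kept 16 h under the same conditions. Luciferase activity was then read as luminescence with ONE-Glo.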

Assay [20] has the same target. Description: qHTS assay to identify small molecule antagonists of the androgen receptor (AR) signaling pathway using the MDA cell line (AID 743042; note: nearly all actives have a fitted effect of over 55% in size). In outline:
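Antagonist mode: compounds plus R1881 agonist added to MDA-kb2 AR-luc cells, incubated 16 h at 37C. Luciferase reporter luminescence quantified, with multiplexed CellTiter-Fluor readout for cell viability.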

Values joined by “and” are separate entries in the source; they are usually repeats but may differ in a detail not shown here. Equal values may be shown once. Records with an inconclusive call do not appear. More than one record can exist for a structure, and the calls need not agree. Active and inactive are the calls of the source. Unless noted, calls come from the whole dose curve; as a rule, active = well fitted curve in the direction sought with a large enough effect in the repeat runs; inconclusive = weak or mixed curves; inactive = no such curve, though single readings can be large; an effect the other way counts as inactive or inconclusive.
% is set by controls: 0 for no effect and ±100 for the full control effect.

Sequence of Glucocorticoid receptor (Homo sapiens) (P04150 whole entry, looked up): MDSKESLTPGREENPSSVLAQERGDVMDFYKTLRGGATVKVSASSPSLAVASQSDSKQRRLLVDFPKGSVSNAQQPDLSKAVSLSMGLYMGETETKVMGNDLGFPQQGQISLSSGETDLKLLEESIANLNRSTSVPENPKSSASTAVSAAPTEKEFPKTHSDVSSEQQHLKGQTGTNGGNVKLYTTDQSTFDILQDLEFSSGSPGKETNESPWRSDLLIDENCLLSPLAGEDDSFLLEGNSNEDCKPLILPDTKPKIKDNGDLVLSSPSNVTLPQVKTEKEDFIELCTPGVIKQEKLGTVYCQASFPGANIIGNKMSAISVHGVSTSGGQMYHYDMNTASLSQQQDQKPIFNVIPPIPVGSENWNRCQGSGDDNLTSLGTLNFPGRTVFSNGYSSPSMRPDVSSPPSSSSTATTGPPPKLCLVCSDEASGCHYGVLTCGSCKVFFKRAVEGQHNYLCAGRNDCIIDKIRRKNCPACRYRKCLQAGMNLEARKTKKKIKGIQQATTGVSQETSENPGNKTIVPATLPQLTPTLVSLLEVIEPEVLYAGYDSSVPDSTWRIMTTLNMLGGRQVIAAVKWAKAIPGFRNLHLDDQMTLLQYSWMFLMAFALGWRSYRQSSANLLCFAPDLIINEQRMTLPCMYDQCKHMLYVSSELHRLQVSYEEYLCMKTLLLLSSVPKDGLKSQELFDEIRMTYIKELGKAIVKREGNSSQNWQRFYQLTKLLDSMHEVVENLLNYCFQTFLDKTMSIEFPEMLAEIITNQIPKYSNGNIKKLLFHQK

With `CCCCCCCCO`, the result in assay [1], in assay [3], in assay [4], in [5] and in [8] was inactive. Also, the Potency entry in assay [2], in assay [6], in assay [7], in assay [9], in [10] and in assay [11] was “inactive” in each case. Further, the Potency entry in assay [12], in [13] and in [14] was “inactive” throughout.

For the compound `CC(=O)OCCC(C)C`, the compound was classed as inactive in assay [1], in assay [3], in assay [4], in assay [5] and in assay [8]. The Potency result in assay [2], in [6], in assay [7], in [9], in assay [10] and in [11] was “inactive” each time. The Potency result in [12], in assay [13] and in [14] was “inactive” throughout.

On to `C=CC(C)(C)C`, for which the result in assay [1], in assay [3], in assay [4], in [5] and in assay [8] was inactive. Moreover, the Potency result in assay [2], in assay [6], in assay [7], in [9], in assay [10] and in assay [12] was “inactive” each time. Besides, the Potency entry in [13], in [14] and in assay [15] was “inactive” throughout.

With `N[C@@H](Cc1cc(I)c(Oc2ccc(O)c(I)c2)c(I)c1)C(=O)O`, the outcome in assay [1], in assay [3], in [4], in assay [5] and in assay [8] was inactive. Further, the Potency entry in [2], in [6], in assay [7], in [10], in assay [13] and in assay [14] was “inactive” each time. In assay [15], the Potency result is “inactive”. Besides, the Potency in assay [12] is 23.7 µM (active) and inactive.

Take `CC1=CC(=O)CC(C)(C)C1`: the call in assay [1], in [3], in [4], in assay [5] and in [8] was inactive. Besides, the Potency entry in [2], in [6], in [7], in assay [9], in [10] and in [11] was “inactive” each time. Moreover, the Potency result in assay [12], in assay [13], in assay [14] and in assay [15] was “inactive” throughout.

Take `CN1CCCC1=O`: the result in assay [1], in assay [3], in assay [4] and in assay [5] was inactive. For the same compound, the Potency entry in assay [2], in assay [6], in [7], in [10], in [11] and in assay [12] was “inactive” throughout. Besides, the Potency entry in assay [13] and in assay [15] was “inactive” throughout.

For the compound `CC(=O)CC(=O)N(C)C`, the result in assay [1], in assay [3], in [4], in [5], in [16] and in assay [8] was inactive. Besides, the Potency entry in assay [6], in assay [7], in assay [9], in assay [10], in [11] and in [12] was “inactive” throughout. For the same compound, the Potency entry in assay [13], in [14] and in assay [15] was “inactive” throughout.

Regarding `CCN(CC)CCNC(=O)c1ccc(N)cc1`, the compound was called inactive in assay [1], in [3], in assay [4] and in assay [5]. Further, the Potency entry in assay [6], in assay [7], in assay [10], in [11], in assay [12] and in [13] was “inactive” in each case. For the same compound, the Potency result in assay [14] and in assay [15] was “inactive” in each case.

In the case of `CC(C)=CCC/C(C)=C/C=O`, the compound was called inactive in [1], in assay [3], in assay [4], in assay [5], in assay [16] and in assay [8]. In addition, the Potency entry in assay [6], in assay [7], in assay [9], in assay [10], in [12] and in assay [13] was “inactive” each time. Moreover, the Potency entry in assay [14] and in assay [15] was “inactive” in each case.

On to `CO[Si](CCCNCCN)(OC)OC`, for which the outcome in assay [1], in [3], in [4], in assay [5] and in assay [16] was inactive. For the same compound, the Potency entry in assay [6], in [7], in [10], in [11], in assay [12] and in assay [13] was “inactive” in each case. Also, the Potency result in [14], in [17], in [18], in [15] and in assay [20] was “inactive” in each case. Further, the results for the activity change in [19] (at 70.3 µM (top of the series)) and in [19] (at 95 µM (top of the series)) were -2.52% (inactive) and 0.325% (inactive), respectively.

As for `Clc1cccc(Cl)c1NC1=NCCN1`, the call in [1], in assay [3], in assay [4], in [5], in [16] and in assay [8] was inactive. For the same compound, the Potency result in assay [6], in [7], in assay [9], in assay [10], in assay [11] and in [13] was “inactive” throughout. Also, the Potency result in assay [14] and in [15] was “inactive” in each case. In addition, in [12], the Potency result is “inactive and 61.1 µM (active)”.
